About 2,000 (36%) of roughly 5,500 compounds were called active. About 18% were inconclusive and are not listed. No stated cut-off is given here; in the data, active means normalized growth mostly below about 0.91 (no sharp cut-off); inconclusive means no clear call, values can overlap the other calls; inactive means mostly above about 0.92. This is one part of the list.
Assay: chemical genetic growth profiling, strain panel (AID 1159580);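 further: tested at 20 µM; growth read once vehicle control cultures reached saturation at 30 °C; 1 = growth at the plate median or of vehicle wells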
Settings: growth OD

Measured: normalized growth

COc1ccc(C(=O)c2ccccc2O)c(O)c1
active: S. cerevisiae deletion strains, locus YKL085W, strain MDH1 (second series), stronger effect = lower value 0.905 | S. cerevisiae deletion strains, locus YKL085W, strain MDH1, stronger effect = lower value 0.905 | S. cerevisiae deletion strains, locus YKL160W, strain elf1, stronger effect = lower value 0.896 | S. cerevisiae deletion strains, locus YKR001C, strain vps1, stronger effect = lower value 0.71 | S. cerevisiae deletion strains, locus YKR026C, strain gcn3, stronger effect = lower value 0.894 | S. cerevisiae deletion strains, locus YKR091W, strain srl3, stronger effect = lower value 0.901 | S. cerevisiae deletion strains, locus YLL026W, stronger effect = lower value 0.88 | S. cerevisiae deletion strains, locus YLL041C, strain sdh2, stronger effect = lower value 0.885 | S. cerevisiae deletion strains, locus YLR027C, strain aat2, stronger effect = lower value 0.875 | S. cerevisiae deletion strains, locus YLR039C, strain RIC1, stronger effect = lower value 0.63 | S. cerevisiae deletion strains, locus YLR221C, strain rsa3, stronger effect = lower value 0.891 | S. cerevisiae deletion strains, locus YLR258W, strain gsy2, stronger effect = lower value 0.869 | S. cerevisiae deletion strains, locus YLR262C, strain YPT6 (second series), stronger effect = lower value 0.46 | S. cerevisiae deletion strains, locus YLR262C, strain YPT6, stronger effect = lower value 0.562 | S. cerevisiae deletion strains, locus YLR320W, strain mms22, stronger effect = lower value 0.717 | S. cerevisiae deletion strains, locus YLR342W, strain FKS1, stronger effect = lower value 0.872 | S. cerevisiae deletion strains, locus YLR370C, strain arc18, stronger effect = lower value 0.841 | S. cerevisiae deletion strains, locus YLR384C, strain iki3, stronger effect = lower value 0.89 | S. cerevisiae deletion strains, locus YLR418C, strain cdc73, stronger effect = lower value 0.821 | S. cerevisiae deletion strains, locus YML120C, strain ndi1, stronger effect = lower value 0.878 | S. cerevisiae deletion strains, locus YML124C, strain tub3, stronger effect = lower value 0.925 | S. cerevisiae deletion strains, locus YMR058W, strain fet3, stronger effect = lower value 0.824 | S. cerevisiae deletion strains, locus YMR129W, stronger effect = lower value 0.888 | S. cerevisiae deletion strains, locus YMR205C, strain PFK2, stronger effect = lower value 0.803 | S. cerevisiae deletion strains, locus YMR223W, strain ubp8, stronger effect = lower value 0.873 | S. cerevisiae deletion strains, locus YMR231W, strain pep5, stronger effect = lower value 0.895 | S. cerevisiae deletion strains, locus YNL071W, strain lat1, stronger effect = lower value 0.75 | S. cerevisiae deletion strains, locus YNL209W, strain ssb2, stronger effect = lower value 0.913 | S. cerevisiae deletion strains, locus YNL233W, strain BNI4, stronger effect = lower value 0.869 | S. cerevisiae deletion strains, locus YNL248C, strain rpa49, stronger effect = lower value 0.858 | S. cerevisiae deletion strains, locus YNL271C, strain bni1, stronger effect = lower value 0.91 | S. cerevisiae deletion strains, locus YNL298W, strain CLA4, stronger effect = lower value 0.899 | S. cerevisiae deletion strains, locus YNL307C, strain MCK1, stronger effect = lower value 0.874 | S. cerevisiae deletion strains, locus YNL322C, strain KRE1 (second series), stronger effect = lower value 0.888 | S. cerevisiae deletion strains, locus YNR049C, strain mso1, stronger effect = lower value 0.889 | S. cerevisiae deletion strains, locus YOL147C, strain pex11, stronger effect = lower value 0.924 | S. cerevisiae deletion strains, locus YOR001W, strain rrp6, stronger effect = lower value 0.794 | S. cerevisiae deletion strains, locus YOR070C, strain gyp1, stronger effect = lower value 0.913 | S. cerevisiae deletion strains, locus YOR083W, strain WHI5, stronger effect = lower value 0.884 | S. cerevisiae deletion strains, locus YOR106W, strain vam3, stronger effect = lower value 0.866 | S. cerevisiae deletion strains, locus YOR184W, strain ser1, stronger effect = lower value 0.754 | S. cerevisiae deletion strains, locus YOR265W, strain rbl2, stronger effect = lower value 0.891 | S. cerevisiae deletion strains, locus YOR270C, strain vph1, stronger effect = lower value 0.469 | S. cerevisiae deletion strains, locus YOR290C, strain snf2, stronger effect = lower value 0.803 | S. cerevisiae deletion strains, locus YPL051W, strain arl3, stronger effect = lower value 0.729 | S. cerevisiae deletion strains, locus YPL078C, strain atp4, stronger effect = lower value 0.79 | S. cerevisiae deletion strains, locus YPL240C, strain hsp82, stronger effect = lower value 0.901 | S. cerevisiae deletion strains, locus YPR141C, strain kar3, stronger effect = lower value 0.905 | S. cerevisiae deletion strains, strain wtn01, stronger effect = lower value 0.891
inactive: S. cerevisiae deletion strains, locus YJR066W, strain TOR1, stronger effect = lower value 0.901 | S. cerevisiae deletion strains, locus YKL009W, strain mrt4, stronger effect = lower value 0.895 | S. cerevisiae deletion strains, locus YKL068W, stronger effect = lower value 0.944 | S. cerevisiae deletion strains, locus YKL190W, strain CNB1, stronger effect = lower value 0.963 | S. cerevisiae deletion strains, locus YLL001W, strain dnm1, stronger effect = lower value 0.92 | S. cerevisiae deletion strains, locus YLR058C, strain SHM2, stronger effect = lower value 0.919 | S. cerevisiae deletion strains, locus YLR102C, strain apc9, stronger effect = lower value 0.948 | S. cerevisiae deletion strains, locus YLR113W, strain HOG1, stronger effect = lower value 0.907 | S. cerevisiae deletion strains, locus YLR268W, strain sec22, stronger effect = lower value 0.938 | S. cerevisiae deletion strains, locus YLR330W, strain CHS5, stronger effect = lower value 0.923 | S. cerevisiae deletion strains, locus YLR342W, strain FKS1 (second series), stronger effect = lower value 0.838 | S. cerevisiae deletion strains, locus YLR357W, strain rsc2, stronger effect = lower value 0.986 | S. cerevisiae deletion strains, locus YLR371W, strain rom2, stronger effect = lower value 0.91 | S. cerevisiae deletion strains, locus YML016C, strain PPZ1, stronger effect = lower value 0.93 | S. cerevisiae deletion strains, locus YML032C, strain rad52, stronger effect = lower value 0.923 | S. cerevisiae deletion strains, locus YMR078C, strain ctf18, stronger effect = lower value 0.913 | S. cerevisiae deletion strains, locus YMR125W, strain sto1, stronger effect = lower value 0.915 | S. cerevisiae deletion strains, locus YMR263W, strain SAP30, stronger effect = lower value 0.903 | S. cerevisiae deletion strains, locus YMR307W, strain GAS1, stronger effect = lower value 0.852 | S. cerevisiae deletion strains, locus YNL067W, strain RPL9B, stronger effect = lower value 0.892 | S. cerevisiae deletion strains, locus YNL128W, strain TEP1, stronger effect = lower value 0.948 | S. cerevisiae deletion strains, locus YNL183C, strain NPR1, stronger effect = lower value 0.908 | S. cerevisiae deletion strains, locus YNL250W, strain rad50, stronger effect = lower value 0.951 | S. cerevisiae deletion strains, locus YNL322C, strain KRE1, stronger effect = lower value 0.983 | S. cerevisiae deletion strains, locus YNR052C, strain pop2, stronger effect = lower value 0.96 | S. cerevisiae deletion strains, locus YOL006C, strain TOP1, stronger effect = lower value 0.564 | S. cerevisiae deletion strains, locus YOL012C, strain htz1 1.21 | S. cerevisiae deletion strains, locus YOR061W, strain CKA2, stronger effect = lower value 0.945 | S. cerevisiae deletion strains, locus YOR069W, strain VPS5, stronger effect = lower value 0.955 | S. cerevisiae deletion strains, locus YOR080W, strain dia2, stronger effect = lower value 0.919 | S. cerevisiae deletion strains, locus YOR136W, strain idh2, stronger effect = lower value 0.961 | S. cerevisiae deletion strains, locus YOR144C, strain elg1, stronger effect = lower value 0.938 | S. cerevisiae deletion strains, locus YOR231W, strain MKK1, stronger effect = lower value 0.958 | S. cerevisiae deletion strains, locus YOR316C, strain cot1, stronger effect = lower value 0.936 | S. cerevisiae deletion strains, locus YPL055C, strain LGE1, stronger effect = lower value 0.9 | S. cerevisiae deletion strains, locus YPL106C, strain sse1, stronger effect = lower value 0.935 | S. cerevisiae deletion strains, locus YPL241C, strain CIN2, stronger effect = lower value 0.972 | S. cerevisiae deletion strains, locus YPL256C, strain CLN2, stronger effect = lower value 0.918 | S. cerevisiae deletion strains, locus YPR119W, strain clb2, stronger effect = lower value 0.931 | S. cerevisiae deletion strains, locus YPR163C, strain tif3, stronger effect = lower value 0.968 | S. cerevisiae deletion strains, locus YPR167C, strain met16, stronger effect = lower value 0.925 | S. cerevisiae strains, strain wild type, stronger effect = lower value 0.951
